HepG2 tox – qHTS for Inhibitors of TGF-b: Cytotox Counterscreen | HepG2 CAGA-GFP viability, ATP luminescence, 18 h | AID 588856, 2011 | Potency, µM (titrated, usually from 46.1 µM), actives largely listed as cytotoxic | 410,000 compounds, 0.76% hits
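HepG2 CAGA-GFP cells (1000/well, DMEM with 1% FBS) received compound, then TGF-beta at 500 pg/mL final, and were incubated 18 hours at 37 degrees C. Viability was read by CellTiter-Glo luminescence. Media-only wells were set as complete cell-killing and DMSO as no toxicity.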
Giardia kill – Small Molecules that selectively kill Giardia lamblia: qHTS. Giardia lamblia trophozoite viability. activity change, % at 7.66 µM, hits read low. 340,000 compounds, 0.15% hits; in the data active = activity change below about -80%; inconclusive = between about -30% and that limit;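 note: parasites exposed to compound for two days anaerobically before the ATP read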
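Trophozoite viability was measured as ATP-dependent luminescence, read 15-30 min after reagent addition. Before that, parasites at 100 cells/well were exposed to compounds for 48 h, anaerobically, at 37 deg C.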
HT1080-NT tox – qHTS for induction of synthetic lethality in tumor cells producing 2HG: qHTS for the HT-1080-NT fibrosarcoma cell line; HT-1080-NT fibrosarcoma viability, CellTiter-Glo ATP luminescence, 48 h; 360,000 compounds, 1.6% hits; Potency, µM (series often up to 46.1 µM), actives largely listed as cytotoxic;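 note: NT is the 2HG producing partner of a matched IDH1 knockdown line; nearly all actives have a fitted effect of over 55% in size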
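Fibrosarcoma NT cells, 750 per well in 5% FBS RPMI, were exposed to compound for 48 hours. Viability: CellTiter-Glo luminescence.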
IL-1B inflam inh – qHTS for Inhibitors of Inflammasome Signaling: IL-1-beta AlphaLISA Primary Screen; 360,000 compounds, 4.7% hits; AID 743279, 2014; THP-1 LPS/ATP IL-1B secretion, AlphaLISA, 16 h; active compounds read low; activity change, % at 57.5 µM; in the data active = activity change below about -50%; inconclusive = mostly about -30% to -49%
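Secreted IL-1B measured by AlphaLISA bead assay after 16 h compound exposure of THP-1 cells; compounds (final up to 57.5 uM) added 1 h before LPS (250 ng/mL) and ATP (1.25 mM) stimulation; lower signal means less secretion.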
HT1080 IDH1KD tx – qHTS for induction of synthetic lethality in tumor cells producing 2HG: qHTS for the HT-1080-IDH1KD cell line; HT-1080 IDH1 knockdown viability, ATP luminescence, 48 h; Potency, µM (top dose mostly 46.1 µM), hits mostly cytotoxic; 360,000 compounds, 2% hits
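IDH1KD HT-1080 cells, 750/well, RPMI + 5% FBS; compound pinned after 2 h settling; 48 h, 37 °C; CellTiter-Glo luminescence; % activity normalised to DMSO and no-cell wells; curves fitted, classed by r2 and efficacy.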
TGFb SMAD3 inh – qHTS for Inhibitors of TGF-b | AID 588855, 2011 | HepG2 CAGA-GFP TGF-b/SMAD3 reporter, GFP fluorescence, 18 h; TGF-beta stimulated, 500 pg/mL final | 410,000 compounds, 1.2% hits | Potency, µM (series often up to 46.1 µM), actives largely listed as inhibitors; note: nearly all actives have a fitted effect of over 65% in size
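First, reporter cells (HEPG2 CAGA-GFP) rested 2 h at 37 degrees C. Next, compounds were pinned in and TGF-beta added to 500 pg/mL final. After 18 h, GFP was imaged per cell and summed per well.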
A number is an active result; – = inactive; ? = inconclusive; · = no result given; [ ] = another dose, or the depositor's remark. This is a sample that favours compounds with a hit; in the whole collection about 6.5% have one here. Unless noted, calls come from the whole dose curve; as a rule, active = well fitted curve in the direction sought with a large enough effect; inconclusive = small, poorly fitted or top-dose-only effect, or another doubt; inactive = no such curve, though single readings can be large; an effect the other way counts as inactive or inconclusive.

SMILES	HepG2 tox	Giardia kill	HT1080-NT tox	IL-1B inflam inh	HT1080 IDH1KD tx	TGFb SMAD3 inh
CCOC(=O)COc1cc(N2C(=O)CSCC2=O)c(Cl)cc1Cl	–	–	–	-99	–	?
O=C(/C=C/c1cccc(O)c1)c1ccc(N2CCOCC2)cc1	–	–	–	-94.5	–	?
CCC12CC3CC(C1)CC(C(=O)NNC(N)=O)(C3)C2	–	–	–	–	–	–
CCCSc1nc(C)c2cc(C)cc(C)c2n1	–	–	–	–	–	–
CCN(CC)CCC(c1cc(OC)c(OC)c(OC)c1)c1c(OC)cc(OC)c2c(C)cc(=O)oc12 (stereo unspecified)	–	–	–	–	–	?
CC(OC(=O)c1cccc(S(=O)(=O)Nc2cccc(C(F)(F)F)c2)c1)C(=O)Nc1ccc2c(c1)OCCO2 (stereo unspecified)	–	–	–	–	–	?
COC(=O)c1ccccc1NC(=O)CN1CCC(n2nnc3cc(C(F)(F)F)ccc32)CC1	–	–	–	–	–	–
CCOc1ccccc1OCC(=O)Nc1ccc(N2CCCCC2)cc1	–	–	?	-79	–[9.24 µM]	–
O=C(N/N=C/c1cc([N+](=O)[O-])ccc1O)NC12CC3CC(CC(C3)C1)C2	–	–	–	–	–	?
COc1ccc(N(CC(=O)Nc2ccc(F)c(Cl)c2)S(=O)(=O)c2c(C)noc2C)cc1	–	–	–	-54.2	–	–
N#Cc1nc(COc2ccccc2)oc1N1CCC(Cc2ccccc2)CC1	–	–	–	-54.7	–	–
COc1ccc(C(=O)Nc2ccccc2C(=O)N/N=C/c2ccco2)cc1	–	–	9.2µM	–	?	–
CCc1nc2c(OCCC3CCCCC3)cccn2c1N(C)C(=O)c1ccc(OC)cc1	–	·	?	-56.5	?	?
COc1ccccc1CNc1nc(NCc2ccc(C(C)C)cc2)c2sccc2n1	–	·	21µM	-83	18µM	?
COc1ccc(NS(=O)(=O)c2ccc(NC(=S)NC(=O)/C=C/c3ccccc3)cc2)nn1	–	–	–	-61	–	–
Cc1ccc(S(=O)(=O)N(C)C)cc1-n1c(SCC(=O)Nc2ccc(F)cc2Cl)nc2ccccc2c1=O	–	–	–	–	–	–
Clc1ccc2ccc3cccnc3c2n1	–	–	–	–	–	–
Fc1ccc(-c2csc(-c3ccncc3)n2)cc1	–	–	–	–	–	–
O=C(CSC1=NCCS1)Nc1nc2ccccc2s1	–	–	–	-74	?	–
Cc1ccc(-n2c(SCc3cccc(F)c3)nc3[nH]ncc3c2=O)cc1C	20µM	·	·	·	·	?
Cc1cc(C(=O)Nc2ccc(Nc3ccccc3)cc2)ccc1[N+](=O)[O-]	–	–	–	-65	?	–
CN=c1oc2ccc(Cl)cc2cc1C(N)=O	–	–	–	–	–	–
COc1ccc(CCNC(=O)C2CCCN(Cc3nc(-c4ccccc4C)oc3C)C2)cc1OC (stereo unspecified)	–	–	–	–	–	–
O=C(NCc1ccncc1)c1nnc(Cc2c(F)cccc2Cl)o1	–	–	–	–	–	–
COc1cccc(/C=N/NC(=O)NC23CC4CC(CC(C4)C2)C3)c1O	–	–	?	–	18µM	?
CCCCC1Cc2[nH]c(=S)[nH]c(=O)c2C(c2ccc3ccccc3c2)O1 (stereo unspecified)	·	·	?	–	?	·
CNc1nc(N)c([N+](=O)[O-])c(NC2CCCCC2)n1	–	–	–	–	–	–
O=C(NCc1ccco1)/C(=C/C=C\c1ccccc1)NC(=O)c1ccc(Br)o1	–	–	–	–	?	–
CCCCc1ccc(C(=O)COC(=O)c2ccc3nc(C)c(C)nc3c2)cc1	–	·	·	·	·	–

Screening results as filed in PubChem BioAssay.
